For 39 compounds, Potency and outcome results are on record in PubChem BioAssay (Tox21).

The source made the active and inactive calls. Where a call stands in place of a potency, no number is given. Calls come from the whole dose curve; as a rule, active = well fitted curve in the direction sought with a large enough effect in the repeat runs; inconclusive = weak or mixed curves; inactive = flat fitted curve, though single readings scatter.

The nature of one test: qHTS assay to test for compound auto fluorescence at 535 nm (green) in HepG2 cell free culture (AID 720686). The conditions noted are these: Cell-free medium, green autofluorescence 485/535 nm; series mostly up to 46 µM. (In qHTS, concentration-response curves come from the screen itself.)
As for `CN(C)c1ccc(C(=C2C=CC(=[N+](C)C)C=C2)c2c(O)c(S(=O)(=O)[O-])cc3cc(S(=O)(=O)O)ccc23)cc1`, the Potency entry was “inactive”. Consider `CCN(CC)CCOC(=O)c1ccc(N)cc1Cl`, for which the Potency entry is “inactive”.

`CCCCCCCCCCCCCCCCCC(=O)[O][Al]`: the Potency result is “inactive”. In the case of `CCC(C)[C@H]1O[C@]2(C=C[C@@H]1C)C[C@@H]1C[C@@H](C/C=C(\C)[C@@H](O[C@H]3C[C@H](OC)[C@@H](O[C@H]4C[C@H](OC)[C@H](NC(C)=O)[C@H](C)O4)[C@H](C)O3)[C@@H](C)/C=C/C=C3\CO[C@@H]4[C@H](O)C(C)=C[C@@H](C(=O)O1)[C@]34O)O2` (some centres not stated), the Potency entry was “inactive”. Regarding `CC(C)NCC(O)COc1ccccc1-n1cccc1` (configuration not stated), the Potency entry was “inactive”. As to `CC(C)(C)NC(=O)[C@H]1CC[C@H]2[C@@H]3CC=C4C=C(C(=O)O)CC[C@]4(C)[C@H]3CC[C@]12C`, the Potency entry was “inactive”. For `CC1=C(/C=C/C(C)=C/C=C/C(C)=C/C=C/C=C(C)/C=C/C=C(C)/C=C/C2=C(C)C(=O)CCC2(C)C)C(C)(C)CCC1=O`, the Potency entry is “inactive”. In the case of `CCOC(=O)c1cc(-c2ccccc2)nc2ccc(C)cc12`, the Potency entry was “inactive”.

Another test in a line: qHTS assay to test for compound auto fluorescence at 460 nm (blue) in HepG2 cells (AID 720687). To be noted: autofluorescence 405/460 nm, 1 h; series mostly up to 46 µM. An outline of the steps:
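Cells (2,000/well in MEM with 10% FBS) attached overnight at 37 C, then were exposed to compound or DMSO for 1 hr at 37 C, 5% CO2. Fluorescence read at Ex/Em 405/460 nm, expressed as triamterene-equivalent signal.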
`CCN(CC)CCOc1ccc(-c2nc3cc(Cl)ccc3s2)cc1`: the outcome was inactive. Regarding `O=C(O)CCC/C=C\C[C@@H]1[C@@H](/C=C/[C@@H](O)COc2cccc(C(F)(F)F)c2)[C@H](O)C[C@@H]1O`, the compound was called inactive.

`OCC(O)COc1ccc(Cl)cc1` (configuration not stated): the outcome was inactive. `CC(Oc1ccccc1)C(=O)N[C@@H]1C(=O)N2[C@@H]1SC(C)(C)[C@@H]2C(=O)O` (some centres not stated): the call was inactive. As for `C=CCNC1=C2C[C@@H](C)C[C@H](OC)[C@H](O)[C@@H](C)/C=C(\C)[C@H](OC(N)=O)[C@@H](OC)/C=C\C=C(/C)C(=O)NC(=CC1=O)C2=O`, the call was inactive. Take `COCC(=O)Nc1cc(Sc2ccccc2)ccc1N=C(NC(=O)OC)NC(=O)OC`: the call was inactive.

For the compound `CCCCCCCCCCCCCCCC(=O)OC[C@@H](O)[C@H]1OC[C@H](O)[C@H]1O`, the compound was called inactive. Same read-out and setting: next, `CCN(CC)Cc1cc(Nc2ccnc3cc(Cl)ccc23)ccc1O`: “inactive”. On to `C=CC[C@@H]1/C=C(\C)C[C@H](C)C[C@H](OC)[C@H]2O[C@@](O)(C(=O)C(=O)N3CCCC[C@H]3C(=O)O[C@H](/C(C)=C/[C@@H]3CC[C@@H](O)[C@H](OC)C3)[C@H](C)[C@@H](O)CC1=O)[C@H](C)C[C@@H]2OC`, for which the outcome was inactive.

For `CN(C)CCC=C1c2ccccc2C(C)(C)c2ccccc21`, the outcome was inactive. Regarding `CN1CC(O)c2cc(N=NC(N)=O)c(O)cc21` (configuration not stated), the call was inactive. Consider `CCOC(=O)Cc1cccc(-c2cc(CCCCCCc3ccc(O[C@H]4O[C@H](COC(C)=O)[C@@H](OC(C)=O)[C@H](OC(C)=O)[C@@H]4OC(C)=O)c(-c4cccc(CC(=O)OCC)c4)c3)ccc2O[C@H]2O[C@H](COC(C)=O)[C@@H](OC(C)=O)[C@H](OC(C)=O)[C@@H]2OC(C)=O)c1`, for which the compound was called inactive.

In the case of `CCCC(=O)O[C@]1(C(=O)COC(C)=O)CC[C@H]2[C@@H]3C[C@H](F)C4=CC(=O)C=C[C@]4(C)[C@@]3(F)[C@@H](O)C[C@@]21C`, the result was inactive. As to `C=C1CC2C3CCC4=CC(=O)C=C[C@]4(C)[C@@]3(F)[C@@H](O)C[C@]2(C)[C@@]1(O)C(=O)COC(C)=O` (some centres not stated), the outcome was inactive.

For `C[C@H]1[C@@H](OC(=O)CCC(=O)O)O[C@@H]2OC3(C)CC[C@H]4[C@H](C)CC[C@@H]1[C@@]24OO3`, the compound was classed as inactive.

As for `OCCO[C@@H]1[C@@H](O)[C@H](O)[C@@H](CO)O[C@@H]1O`, the compound was called inactive. In the case of `CN[C@@H]1[C@H](O[C@H]2[C@H](O[C@H]3[C@H](O)[C@@H](O)[C@H](N=C(N)N)[C@@H](O)[C@@H]3N=C(N)N)O[C@@H](C)[C@]2(O)C=O)O[C@@H](CO)[C@H](O)[C@H]1O`, the compound was called inactive. Consider `O=C(Cc1cccs1)N[C@@H]1C(=O)N2C(C(=O)[O-])=C(C[n+]3ccccc3)CS[C@H]12`, for which the compound was called inactive. In the case of `Clc1cc(Cl)c(OCC#CI)cc1Cl`, the outcome was inactive. As for `C[N@+]12CCCC[C@@H]1CCC(=C(c1cccs1)c1cccs1)C2`, the compound was called inactive. For `CC1(O)CCC(C(C)(C)O)CC1` (configuration not stated), the compound was called inactive. As for `CC#CCC(C)[C@H](O)/C=C/[C@@H]1[C@H]2c3cccc(CCCC(=O)O)c3O[C@H]2C[C@H]1O` (some centres not stated), the result was inactive. Take `CCN(CC)CCCC(C)Nc1cc(/C=C/c2ccccc2Cl)nc2cc(Cl)ccc12` (configuration not stated): the compound was classed as inactive. With `CCCCC(=O)OCC(=O)[C@]1(O)Cc2c(O)c3c(c(O)c2[C@@H](O[C@H]2C[C@H](NC(=O)C(F)(F)F)[C@H](O)[C@H](C)O2)C1)C(=O)c1c(OC)cccc1C3=O`, the call was inactive. For the compound `CC1(C)S[C@@H]2[C@H](NC(=O)C3(N)CCCCC3)C(=O)N2[C@H]1C(=O)O`, the call was inactive. Take `CC[C@]1(O)CC2CN(CCc3c([nH]c4ccccc34)[C@@](C(=O)OC)(c3cc4c(cc3OC)N(C)[C@H]3[C@@](O)(C(N)=O)[C@H](O)[C@]5(CC)C=CCN6CC[C@]43[C@@H]65)C2)C1` (some centres not stated): the call was inactive. `CC(=O)Nc1ccc(NC(=S)NC(=O)c2ccc(C(C)(C)C)cc2)cc1`: the outcome was inactive. Still for that read-out and setting: the same measure for `CO[C@H]1O[C@@H]2O[C@@]3(C)CC[C@H]4[C@H](C)CC[C@@H]([C@H]1C)[C@@]24OO3`: “inactive”. Turning to `OC(CN1CCCCC1)c1cc(-c2ccccc2)on1` (configuration not stated), the compound was called inactive. Same read-out and setting: the same measure for `CC(C)(C)C1(O)CCN2CC3c4ccccc4CCc4cccc(c43)C2C1` (configuration not stated): “inactive”; for `NC[C@@H]1O[C@H](O[C@H]2[C@@H](O)[C@H](O[C@@H]3[C@@H](O)[C@H](N)C[C@H](N)[C@H]3O[C@H]3O[C@H](CO)[C@@H](O)[C@H](O)[C@H]3N)O[C@@H]2CO)[C@H](N)[C@@H](O)[C@@H]1O`: “inactive”.

For `CN(C)c1ccc(C(=C2C=CC(=[N+](C)C)C=C2)c2c(O)c(S(=O)(=O)[O-])cc3cc(S(=O)(=O)O)ccc23)cc1`, the outcome was inactive. The same measure, in the same setting: next, `CCN(CC)CCOC(=O)c1ccc(N)cc1Cl`: “inactive”. The same measure, in the same setting: the same measure for `CCCCCCCCCCCCCCCCCC(=O)[O][Al]`: “inactive”. `CCC(C)[C@H]1O[C@]2(C=C[C@@H]1C)C[C@@H]1C[C@@H](C/C=C(\C)[C@@H](O[C@H]3C[C@H](OC)[C@@H](O[C@H]4C[C@H](OC)[C@H](NC(C)=O)[C@H](C)O4)[C@H](C)O3)[C@@H](C)/C=C/C=C3\CO[C@@H]4[C@H](O)C(C)=C[C@@H](C(=O)O1)[C@]34O)O2` (some centres not stated): the result was inactive. The same measure, in the same setting: the same measure for `CC(C)NCC(O)COc1ccccc1-n1cccc1` (configuration not stated): “inactive”. Still for that read-out and setting: the same measure for `CC(C)(C)NC(=O)[C@H]1CC[C@H]2[C@@H]3CC=C4C=C(C(=O)O)CC[C@]4(C)[C@H]3CC[C@]12C`: “inactive”. Regarding `CC1=C(/C=C/C(C)=C/C=C/C(C)=C/C=C/C=C(C)/C=C/C=C(C)/C=C/C2=C(C)C(=O)CCC2(C)C)C(C)(C)CCC1=O`, the compound was called inactive.

Take `CCOC(=O)c1cc(-c2ccccc2)nc2ccc(C)cc12`: the call was inactive.
